Measured values published in PubChem BioAssay (NCI).
Compounds without any hit were thinned out: in the full panel of roughly 79,000, 15% have a hit. No stated cut-off is given here; in the data, active means growth inhibition above about 70%; inactive means the rest.

Key:
[1] = NCI Yeast Anticancer Drug Screen. Data for the rad50 strain (AID 155);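 further: 0% = growth of vehicle-only cultures of the same strain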; conditions: S. cerevisiae rad50 strain growth inhibition; at 50.0 µM; hits give high values
Method in brief: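 Growth of the mutant yeast was measured after compound exposure and referenced to vehicle-treated cultures.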

[2] = NCI Yeast Anticancer Drug Screen. Data for the mec2-1 strain (AID 157); conditions: S. cerevisiae mec2-1 strain, at 50.0 µM, hits give high values
Method in brief: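 mec2-1 yeast strain, carrying an alteration in DNA damage repair or cell cycle control, was exposed to compounds; growth inhibition was measured relative to vehicle-treated controls.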

[3] = NCI Yeast Anticancer Drug Screen. Data for the sgs1 mgt1 strain (AID 161);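 further: 0% = growth of cultures given vehicle only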; conditions: S. cerevisiae sgs1 mgt1 strain, at 50.0 µM, hits give high values
Method in brief: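 Compounds are added to genetically altered yeast, and growth is compared with cultures given vehicle alone to give percent inhibition.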

[4] = NCI Yeast Anticancer Drug Screen. Data for the cln2 rad14 strain (AID 165);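 further: 0% = growth equal to vehicle treated cultures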; conditions: S. cerevisiae cln2 rad14 strain, at 50.0 µM, hits give high values
Method in brief: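 Yeast carrying cln2 and rad14 alterations (cell cycle control and DNA damage repair) were exposed to compounds. Growth inhibition was measured against vehicle-treated controls.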

[5] = NCI Yeast Anticancer Drug Screen. Data for the bub3 strain (AID 167); conditions: S. cerevisiae bub3 mutant strain, at 50.0 µM, hits give high values
Method in brief: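 Whole-cell yeast assay. The mutant strain was incubated with compounds, and growth inhibition was determined by comparison with vehicle-treated cells.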

[6] = NCI Yeast Anticancer Drug Screen. Data for the mlh1 rad18 strain (AID 175); conditions: S. cerevisiae mlh1 rad18 strain growth inhibition; at 50.0 µM; hits give high values
Method in brief: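 Growth inhibition of the yeast strain was measured after compound exposure and expressed relative to vehicle-treated controls. The strain carries defined defects in DNA damage repair.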

Measured: growth inhibition

N#CCCN(CCC#N)C(=O)Nc1cccc2ccccc12
inactive: [1] 10.2% | [2] -9.15% | [3] 5.7% | [4] 12.8% | [5] -2.25% | [6] -16.5%

CCOC(=O)NC(CI)(c1ccccc1)c1ccccc1
inactive: [1] 20.9% | [2] 10.2% | [3] 3.55% | [4] 7.2% | [5] -0.25% | [6] 14.6%

CCN1c2ccccc2CC(CCN(C(C)C)C(C)C)(C(N)=O)c2ccccc21 (stereo unspecified)
inactive: [1] 40.9% | [2] 4.9% | [3] 24.8% | [4] 21.3% | [5] -3.1% | [6] -0.9%

CC(=O)Nc1ccc(C(N)=S)cc1
inactive: [1] 11.8% | [2] 7.5% | [3] 3.25% | [4] 5.4% | [5] 10.5% | [6] 4.1%

CCOC(=O)C(NC(=O)Cc1ccccc1)C(=O)O (stereo unspecified)
inactive: [1] -18.8% | [2] 15.5% | [3] -3.2% | [4] -6.4% | [5] -1.65% | [6] 3.35%

N#Cc1ccc(-c2nc3ccc(Cl)cc3[nH]2)cc1
inactive: [1] -47.9% | [2] -31% | [3] -13.7% | [4] 6.7% | [5] -30.9% | [6] -21.9%

COc1c(C)c2nc3ccccc3[nH]c2c2c(=O)ccnc12
inactive: [1] -3.8% | [2] -29.6% | [3] -12.4% | [4] 14.8% | [5] -21.9% | [6] 46.1%

CCOC(=O)/C=C\SCC(=O)OCC
inactive: [1] -8.95% | [2] -4.1% | [3] -6.3% | [4] -33.4% | [5] 4.1% | [6] -14.9%

CC(=O)C1C(=O)C(=O)N(c2ccc(S(N)(=O)=O)cc2)C1=O (stereo unspecified)
inactive: [1] -37.3% | [2] 1.3% | [3] 7.6% | [4] -32.7% | [5] -14.2% | [6] 8.05%

c1ccc(SCN(CSc2ccccc2)c2ccccc2)cc1
inactive: [1] -1.35% | [2] 26.9% | [3] 13.8% | [4] 66.8% | [5] 22.1% | [6] 14.8%

C/C(N=NC(=S)N(C)C)=C1\C=CC=CN1O
inactive: [1] -0.25% | [2] 11.8% | [3] 8.1% | [4] 55.6% | [5] 23.1% | [6] 38.9%

S=C(Sc1nc2ccccc2[nH]1)Sc1nc2ccccc2[nH]1
inactive: [1] 16.9% | [2] -4.05% | [3] 10.2% | [4] -34.9% | [5] 8.95% | [6] 24.6%

CC(C)CCCC(C)C1CCC2C3CCC(O)C(C)(CCCO)C3CCC12C (stereo unspecified)
inactive: [1] 2% | [2] -3.85% | [3] 11.9% | [4] 32.1% | [5] 15.3% | [6] 13.7%

O=c1c2cc([N+](=O)[O-])ccc2n2n1Cc1ccccc1CC2
inactive: [1] -12.8% | [2] -0.9% | [3] -6.5% | [4] 21.5% | [5] 18.5% | [6] -16.4%

Brc1ccccn1
inactive: [1] 35.5% | [2] 11% | [3] 6.2% | [4] -15.1% | [5] 28.3% | [6] 22.8%

N#CCC(c1ccccc1)(c1ccccc1)c1ccccc1
inactive: [1] 46.4% | [2] 34.8% | [3] 45.9% | [4] 37.1% | [5] 52.4% | [6] 39.6%

NC(=O)COc1ccc(Br)cc1Br
inactive: [1] -0.1% | [2] -3.15% | [3] -12.7% | [4] 13.6% | [5] -6.3% | [6] 11.8%

CC(=O)c1cccc(NC(=O)c2c(Br)c(Br)c(Br)c(Br)c2C(=O)O)c1
inactive: [1] -7.25% | [2] -12.6% | [3] 2.95% | [4] 0.2% | [5] -0.25% | [6] -3.1%

c1ccc2c(c1)CCCN2c1nc(N2CCCC2)nc(N2CCOCC2)n1
inactive: [1] -11.6% | [2] -21.8% | [3] 4.4% | [4] 7.25% | [5] 5.45% | [6] -8.25%

S=C(NNC(=S)Nc1ccccc1)Nc1ccccc1
inactive: [1] -16.9% | [2] 1.7% | [3] 6.9% | [4] -1.15% | [5] -5.4% | [6] -2.2%

C=CCCCCCCCCC1OCC(CC)C(CCC)O1 (stereo unspecified)
inactive: [1] 5.65% | [2] 10.1% | [3] -2.8% | [4] 47.5% | [5] 26.5% | [6] 39.3%

CC1(C)C2CCC1(CC(=O)O)C(O)C2=O (stereo unspecified)
inactive: [1] -13.3% | [2] -23.2% | [3] -14.6% | [4] -12.6% | [5] -4.6% | [6] -5.45%

COC(=O)c1[nH]c(=O)c(C#N)c(C(=O)OC)c1-c1ccc(F)cc1
inactive: [1] -4.55% | [2] -24.5% | [3] -15.4% | [4] -2% | [5] -21.2% | [6] -0.05%

CC1=NN(c2ccccc2)C(=O)/C1=C\c1ccccc1
inactive: [1] 15.6% | [2] 16.9% | [3] 24.7% | [4] 10.1% | [5] 33.5% | [6] 21.6%

CC(NC(=O)OC(C)(C)C)C(=O)C(N)=O (stereo unspecified)
inactive: [1] -16.2% | [2] 2.7% | [3] -27.9% | [4] 19.1% | [5] 8.25% | [6] -11.5%

CSc1nc(NC2OCC(O)C(O)C2O)c(C(C)=O)c(=O)n1C (stereo unspecified)
inactive: [1] 3.7% | [2] -7.35% | [3] 8.2% | [4] -1.95% | [5] -33.4% | [6] 4.4%

CCNC(=O)COc1ccc(Cl)cc1C(C)C
inactive: [1] -2.65% | [2] 7.75% | [3] 15.4% | [4] 18.8% | [5] -0.8% | [6] 0.7%

CC12CCC(C(S(=O)(=O)O)C1=O)C2(C)C (stereo unspecified) (tested in a mixture with another compound)
inactive: [1] -1.2% | [2] -15.1% | [3] -6.7% | [4] -5.7% | [5] -0.6% | [6] 0.55%

CCCCCCCCCCCCCCCc1ccc([N+](=O)[O-])c(O)c1
inactive: [1] -2.25% | [2] 33.5% | [3] 7.1% | [4] -8.75% | [5] 51.7% | [6] 35.9%

O=C(O)c1cccc(=O)o1
inactive: [1] -3.35% | [2] -16.3% | [3] -11.3% | [4] 3.35% | [5] 7.1% | [6] -1.65%

COc1ccc(C(O)c2ccccc2C(=O)Nc2ccccc2)cc1 (stereo unspecified)
inactive: [1] -4.95% | [2] -9.7% | [3] -18.2% | [4] -21.9% | [5] -3.35% | [6] -3.9%

NC(C(=O)O)c1ccccc1C(=O)O (stereo unspecified)
inactive: [1] -21.4% | [2] -19.9% | [3] -13.4% | [4] 0.8% | [5] -7.8% | [6] -21.9%

O=C(NNc1ccccc1)NNc1ccccc1 (tested in a mixture with another compound)
inactive: [1] 11.1% | [2] -0.45% | [3] -0.9% | [4] 23.8% | [5] -12.2% | [6] 1.65%

CCN(CC)CCNc1ncnc2c1cnn2C
inactive: [1] 7.7% | [2] 1.8% | [3] -17.9% | [4] -4.5% | [5] -20.9% | [6] -8.9%

COc1cc2[nH]c3c(c2cc1OC)CCN[C@]31CC[C@]2(CC3c4c(cc(OC)c(O)c42)CCN3C)C[C@H]1OC (stereo partly specified)
inactive: [1] 10.8% | [2] -6% | [3] -16.4% | [4] -2.9% | [5] 7.95% | [6] 7.35%

Cc1cc(C)nc(NS(=O)(=O)c2ccc(Nc3c4ccccc4nc4c(C(=O)Nc5ccc(S(=O)(=O)Nc6cc(C)on6)cc5)cccc34)cc2)n1
inactive: [1] 28.8% | [2] 17.6% | [3] 32.2% | [4] 31.7% | [5] 11.4% | [6] 38.9%

COc1ccc(-c2cc(-c3ccccc3)n(-c3ccccc3)n2)cc1
inactive: [1] -0.9% | [2] 15.1% | [3] 7.2% | [4] -2.85% | [5] 0.8% | [6] -15.4%

C=CCOCOC(C)C(=O)OCC (stereo unspecified)
inactive: [1] -10.5% | [2] 6.6% | [3] -8.35% | [4] -26.7% | [5] -9.2% | [6] 6.45%

CS(=O)(=O)OCc1nnn(-c2ccccc2)c1COS(C)(=O)=O
inactive: [1] 7.2% | [2] -9.1% | [3] -3.5% | [4] -40.5% | [5] 11.5% | [6] -11.7%

N=C(N)c1ccc(OCCOc2cccc(N)c2)cc1
inactive: [1] 3.35% | [2] -15.8% | [3] 11.2% | [4] -39% | [5] -5% | [6] 13.5%

CSC(=O)/C=C1\SS/C(=C\C(=O)SC)S1
inactive: [1] -10% | [2] -10.4% | [3] -13.1% | [4] -5% | [5] -11.2% | [6] -16.1%
